Values without a mark were called inactive. Results filed as inconclusive are left out. Where a call stands in place of a potency, no number is given. Activity calls are given as the source filed them. Unless noted, the call rests on the fitted dose curve.
Tests used:
[1] = Nuclear factor erythroid 2-related factor 2/antioxidant responsive element (Nrf2/ARE) small molecule agonists: qHTS cell viability counter screen in human keratinocytes (AID 1919968; active means well fitted curve in the direction sought with a large enough effect in the repeat runs; an effect the other way counts as inactive or inconclusive; further: nearly all actives have a fitted effect of over 55% in size)
In short: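 Cells of the KeratinoSens line were plated at 1,500 per well and left for 5 h before compound transfer from DMSO stocks. After a 23 h incubation (37 C, 5% CO2), CellTiter-Fluor was added. Signal was taken as fluorescence intensity 1 h later.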

[2] = Nuclear factor erythroid 2-related factor 2/antioxidant responsive element (Nrf2/ARE) small molecule agonists: luciferase reporter gene qHTS assay in human keratinocytes (AID 1919969); further: nearly all actives have a fitted effect of over 35% in size
[3] = molecular target: Gonadotropin-releasing hormone receptor (Homo sapiens) (UniProt P30968); assay: Human gonadotropin-releasing hormone receptor (GnRHR) small molecule agonists, calcium flux assay in GnRHR-HEK293 cells (AID 1920063); further: nearly all actives have a fitted effect of over 35% in size
Chain of Gonadotropin-releasing hormone receptor (Homo sapiens) (P30968 whole entry, looked up): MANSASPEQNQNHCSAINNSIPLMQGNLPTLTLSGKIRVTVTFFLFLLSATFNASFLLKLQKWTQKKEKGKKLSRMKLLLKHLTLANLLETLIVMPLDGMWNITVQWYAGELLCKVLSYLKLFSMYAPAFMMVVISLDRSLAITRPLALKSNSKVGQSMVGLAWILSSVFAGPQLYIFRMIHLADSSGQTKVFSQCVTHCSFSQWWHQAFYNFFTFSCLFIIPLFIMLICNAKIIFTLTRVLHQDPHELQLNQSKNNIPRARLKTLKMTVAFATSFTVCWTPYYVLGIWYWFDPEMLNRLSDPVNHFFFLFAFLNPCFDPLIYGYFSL
In short: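 Compounds dissolved in DMSO are pin-transferred onto dye-loaded GnRHR-HEK293 cells, which were seeded 18 h before at 37 C/5% CO2. Calcium signal is read as fluorescence intensity at 1 s intervals for 3 min.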

[4] = molecular target: KiSS-1 receptor (Homo sapiens) (UniProt Q969F8); assay: Human kisspeptin (KISS1R) small molecule agonists, calcium flux assay in KISS1R-HEK293 cells (AID 1920064; active means well fitted curve in the direction sought with a large enough effect in the repeat runs; an effect the other way counts as inactive or inconclusive)
Chain of KiSS-1 receptor (Homo sapiens) (Q969F8 whole entry, looked up): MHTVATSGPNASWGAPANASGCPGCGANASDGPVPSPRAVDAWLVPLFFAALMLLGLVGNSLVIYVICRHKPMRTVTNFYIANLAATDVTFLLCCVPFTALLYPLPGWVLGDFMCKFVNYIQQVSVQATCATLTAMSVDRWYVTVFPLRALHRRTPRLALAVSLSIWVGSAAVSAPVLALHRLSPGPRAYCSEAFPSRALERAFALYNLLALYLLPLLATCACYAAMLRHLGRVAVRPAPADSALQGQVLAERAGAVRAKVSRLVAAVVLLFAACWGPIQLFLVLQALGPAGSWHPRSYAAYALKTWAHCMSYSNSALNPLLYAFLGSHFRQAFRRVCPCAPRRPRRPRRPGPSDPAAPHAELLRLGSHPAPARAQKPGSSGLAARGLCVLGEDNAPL
In short: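 Cell line: HEK293, stable human KISS1R. Dye loading 1 h at 37 C after 18 h culture. Read: kinetic fluorescence, 480/540 nm, 3 min at 1 s intervals.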

[5] = G protein-coupled receptor (GPCR) small molecule agonists, calcium flux assay: HEK293 wild type cell line counter screen (AID 1920065)
In short: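 Tox21 10K compounds, 15 concentrations each in triplicate, pin-transferred in DMSO onto dye-loaded cells; kinetic read at 480/540 nm for 3 min, 1 s intervals.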

[6] = p53 small molecule agonists, cell-based qHTS assay with human liver microsomes (AID 1963577);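 further: p53 response element beta-lactamase reporter cells with liver microsomes plus NADPH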
In short: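 In this qHTS, p53 response-element beta-lactamase cells receive test compound together with a microsome/NADPH activating system (0.5 mg/mL final each) and are incubated 16 h at 37 C before LiveBLAzer fluorescence detection.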

[7] = p53 small molecule agonists, cell-based qHTS assay with rat liver microsomes (AID 1963578)
In short: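 Agonist mode in p53RE-bla reporter cells, with compounds co-incubated 16 h at 37 C alongside 0.5 mg/mL rat liver microsomes and 0.5 mg/mL NADPH (final), followed by a 2 h LiveBLAzer detection step.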

[8] = p53 small molecule agonists, cell-based qHTS assay with human liver microsomes: qHTS cell viability counter screen (AID 1963579); further: nearly all actives have a fitted effect of over 45% in size
In short: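 Metabolically activated exposure: compounds, human liver microsomes and NADPH (0.5 mg/mL final apiece) were added to p53RE-bla cells seeded 5 h earlier, left 16 h at 37 C, and then assessed for viability by CellTiter-Glo luminescence.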

[9] = p53 small molecule agonists, cell-based qHTS assay with rat liver microsomes: qHTS cell viability counter screen (AID 1963580); further: nearly all actives have a fitted effect of over 45% in size
In short: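 Cytotoxicity counter screen: intracellular ATP read by CellTiter-Glo luminescence in the p53 reporter wells. HCT-116 p53RE-bla cells were treated for 16 h at 37 C alongside rat liver microsomes and NADPH, each 0.5 mg/mL final.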

[10] = p53 small molecule agonists, cell-based qHTS assay: qHTS cell viability counter screen (AID 1963581); further: nearly all actives have a fitted effect of over 45% in size
In short: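 ATP content measured by luminescence in HCT-116 p53RE-bla cells treated 16 h at 37 C, same wells as the reporter screen.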

[11] = p53 small molecule agonists, cell-based qHTS assay (AID 1963582; active means well fitted activation curve with a large enough effect in the signal ratio in the repeat runs, not every such curve was filed as active; the % refers to the signal ratio)
In short: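 16 h compound exposure (37 C) of p53 response element–bla cells, preceded by 5 h recovery at 37 C/5% CO2; read-out via LiveBLAzer B/G FRET substrate, 2 h RT, fluorescence intensity.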

[12] = molecular target: 5-hydroxytryptamine receptor 2A (Homo sapiens) (UniProt P28223); assay: 5-hydroxytryptamine receptor 2A (HTR2A) small molecule antagonists, cell-based qHTS assay (AID 1963586); further: nearly all actives have a fitted effect of over 45% in size; further: potency means the concentration at half of the fitted maximal effect
Chain of 5-hydroxytryptamine receptor 2A (Homo sapiens) (P28223 whole entry, looked up): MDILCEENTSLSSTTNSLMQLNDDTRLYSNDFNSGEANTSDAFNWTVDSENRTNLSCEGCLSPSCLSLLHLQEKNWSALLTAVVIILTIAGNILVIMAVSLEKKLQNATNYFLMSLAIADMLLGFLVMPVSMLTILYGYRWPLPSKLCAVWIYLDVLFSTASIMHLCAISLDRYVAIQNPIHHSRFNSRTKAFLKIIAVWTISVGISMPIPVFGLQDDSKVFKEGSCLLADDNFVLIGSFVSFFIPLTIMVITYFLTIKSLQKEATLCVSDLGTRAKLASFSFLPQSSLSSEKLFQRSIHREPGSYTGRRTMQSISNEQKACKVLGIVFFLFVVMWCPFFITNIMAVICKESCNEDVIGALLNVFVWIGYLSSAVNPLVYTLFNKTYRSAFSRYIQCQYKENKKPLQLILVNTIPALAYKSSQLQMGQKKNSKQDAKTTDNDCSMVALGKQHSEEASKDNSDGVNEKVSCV
In short: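 CHO cells stably expressing human HTR2A were plated for 18 h at 37 C, then loaded with calcium dye for 1 h. Compounds were preincubated 5 min at room temperature before DOI (4 nM solution) was added. Kinetic fluorescence was read for 3 min.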

[13] = molecular target: 5-hydroxytryptamine receptor 2A (Homo sapiens) (UniProt P28223); assay: 5-hydroxytryptamine receptor 2A (HTR2A) small molecule agonists, cell-based qHTS assay (AID 1963587); further: nearly all actives have a fitted effect of over 30% in size
In short: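 Kinetic calcium-flux fluorescence (2 min, 1 sec intervals) after compound addition in agonist mode. HTR2A-CHO cells were cultured 18 h, then dye-loaded 1 h at 37 C.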

[14] = molecular target: Muscarinic acetylcholine receptor M1 (Homo sapiens) (UniProt P11229); assay: Cholinergic receptor muscarinic 1 (CHRM1) small molecule antagonists, cell-based qHTS assay (AID 1963588); further: nearly all actives have a fitted effect of over 40% in size
Chain of Muscarinic acetylcholine receptor M1 (Homo sapiens) (P11229 whole entry, looked up): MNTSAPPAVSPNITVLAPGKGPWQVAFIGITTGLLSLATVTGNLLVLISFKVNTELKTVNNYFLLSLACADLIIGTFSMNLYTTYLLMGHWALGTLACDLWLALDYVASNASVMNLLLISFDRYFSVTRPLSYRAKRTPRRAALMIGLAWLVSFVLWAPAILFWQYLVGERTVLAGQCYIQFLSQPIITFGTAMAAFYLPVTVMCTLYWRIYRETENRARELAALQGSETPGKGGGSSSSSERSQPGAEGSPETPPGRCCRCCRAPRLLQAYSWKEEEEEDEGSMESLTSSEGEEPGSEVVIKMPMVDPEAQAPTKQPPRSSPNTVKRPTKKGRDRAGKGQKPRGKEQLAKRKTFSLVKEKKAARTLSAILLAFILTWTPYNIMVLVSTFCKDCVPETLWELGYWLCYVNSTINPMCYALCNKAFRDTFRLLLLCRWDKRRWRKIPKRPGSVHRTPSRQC
In short: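 Compounds were tested at 15 concentrations in three independent runs. Dye-loaded CHRM1-CHO cells were exposed 5 min at room temperature before stimulation by acetylcholine added at 50nM. Intracellular calcium was read kinetically on FDSS for 3 min.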

[15] = molecular target: Muscarinic acetylcholine receptor M1 (Homo sapiens) (UniProt P11229); assay: Cholinergic receptor muscarinic 1 (CHRM1) small molecule agonists, cell-based qHTS assay (AID 1963589); further: nearly all actives have a fitted effect of over 35% in size
In short: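 Homogeneous fluorescence calcium flux, agonist mode. Human M1-expressing CHO cells; compound dosed at 15 concentrations, three independent runs; signal sampled every 1 sec.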

[16] = cAMP Responsive Elements (CRE) small molecule agonists, cell-based qHTS assay (AID 1963590)
In short: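 HEK 293T cells stably bearing CRE-bla were plated at 2,000 cells per well and rested 18 h. Compounds, positive controls or DMSO were added for 3 h at 37 C. LiveBLAzer B/G substrate was then loaded for 2 h at room temperature.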

[17] = cAMP Responsive Elements (CRE) small molecule antagonists, cell-based qHTS assay (AID 1963591; active means well fitted inhibition curve with a large enough effect in the signal ratio in the repeat runs, not every such curve was filed as active; the % refers to the signal ratio)
In short: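 First, CRE-bla HEK293T cells settled 18 h at 37 C. Next, compound and 0.25 uM final NKH477 were applied for 3 h. Last, LiveBLAzer B/G substrate was loaded for 2 h at room temperature.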

[18] = molecular target: Beta-2 adrenergic receptor (Homo sapiens) (UniProt P07550); assay: Adrenergic beta2 receptor (ADRB2) small molecule antagonists, cell-based qHTS assay (AID 1963592); further: series mostly up to about 92 µM; nearly all actives have a fitted effect of over 50% in size
Chain of Beta-2 adrenergic receptor (Homo sapiens) (P07550 whole entry, looked up): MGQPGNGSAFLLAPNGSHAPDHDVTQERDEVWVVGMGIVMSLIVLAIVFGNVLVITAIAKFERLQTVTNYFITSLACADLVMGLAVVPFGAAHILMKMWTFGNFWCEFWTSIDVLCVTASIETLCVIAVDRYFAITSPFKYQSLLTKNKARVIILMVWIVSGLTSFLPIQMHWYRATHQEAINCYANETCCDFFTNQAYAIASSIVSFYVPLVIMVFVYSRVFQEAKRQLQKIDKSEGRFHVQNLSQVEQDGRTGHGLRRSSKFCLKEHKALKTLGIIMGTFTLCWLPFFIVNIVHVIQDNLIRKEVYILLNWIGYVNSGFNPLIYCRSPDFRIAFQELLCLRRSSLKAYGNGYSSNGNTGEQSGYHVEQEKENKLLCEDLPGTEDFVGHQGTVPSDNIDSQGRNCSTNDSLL
In short: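 Assay format: CHO-ADRB2 cells, 18-20hr seeding at 37C/5% CO2, then compound plus 1nM isoproterenol agonist mix for 0.5hr RT. Homogeneous time-resolved fluorescence cAMP detection after 1hr, expressed as 665/615 nm ratio.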

[19] = molecular target: Beta-2 adrenergic receptor (Homo sapiens) (UniProt P07550); assay: Adrenergic beta2 receptor (ADRB2) small molecule agonists, cell-based qHTS assay (AID 1963593);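 further: CHO cells stably overexpressing human ADRB2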
In short: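 CHO cells stably over-expressing ADRB2 were plated overnight at 37C, then dosed with compounds plus a stimulation mix containing 100uM IBMX and 25uM Ro-20-1724 for 0.5hr at room temperature. cAMP was measured by HTRF competition, 1hr.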

[20] = molecular target: D(2) dopamine receptor (Homo sapiens) (UniProt P14416); assay: Dopamine D2 receptor (DRD2) small molecule agonists, cell-based qHTS assay (AID 1963594); further: nearly all actives have a fitted effect of over 35% in size
Chain of D(2) dopamine receptor (Homo sapiens) (P14416 whole entry, looked up): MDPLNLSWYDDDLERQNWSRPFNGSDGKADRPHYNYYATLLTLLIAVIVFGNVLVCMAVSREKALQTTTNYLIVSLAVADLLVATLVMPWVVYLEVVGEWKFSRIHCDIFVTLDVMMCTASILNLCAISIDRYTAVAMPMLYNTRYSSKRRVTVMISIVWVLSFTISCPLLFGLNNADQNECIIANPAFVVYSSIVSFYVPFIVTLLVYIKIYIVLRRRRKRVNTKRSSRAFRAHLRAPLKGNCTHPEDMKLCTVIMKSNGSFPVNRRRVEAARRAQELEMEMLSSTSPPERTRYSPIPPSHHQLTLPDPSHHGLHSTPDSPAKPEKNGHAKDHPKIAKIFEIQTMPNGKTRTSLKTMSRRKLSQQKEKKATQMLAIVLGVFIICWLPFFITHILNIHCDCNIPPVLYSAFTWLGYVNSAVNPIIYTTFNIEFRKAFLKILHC
In short: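 cAMP accumulation in DRD2-HEK293 cells measured by HTRF after 1 h detection; compounds added 10 min before NKH477 (200nM […]) forskolin-analogue stimulation, 30 min at room temperature, with Ro20-1724 present at 0.1 mM final.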

Compound	Potency [1]	Potency [2]	Potency [3]	Potency [4]	Potency [5]	Potency [6]	Potency [7]	Potency [8]	Potency [9]	Potency [10]	Potency [11]	Potency [12]	Potency [13]	Potency [14]	Potency [15]	Potency [16]	Potency [17]	Potency [18]	Potency [19]	Potency [20]
CCC(C)(C)CC	inactive	inactive	inactive	inactive	inactive	inactive	inactive	inactive	inactive	inactive	inactive	inactive	inactive	inactive	inactive	inactive	inactive	inactive	inactive	inactive
C=C(C)C(=O)OCCOP(=O)(O)O	inactive	inactive	inactive	inactive	inactive	inactive	inactive	inactive	inactive	inactive	inactive	inactive	inactive	inactive	inactive	inactive	inactive	inactive	inactive	inactive
O=S(O)CO	inactive	inactive	inactive	inactive	inactive	inactive	inactive	inactive	inactive	inactive	inactive	inactive	inactive	inactive	inactive	inactive	inactive	inactive	inactive	inactive
CCCC(=O)OCc1ccccc1	inactive	inactive	inactive	inactive	inactive	inactive	inactive	inactive	inactive	inactive	inactive	inactive	inactive	inactive	inactive	inactive	inactive	inactive	inactive	inactive
F[Si-2](F)(F)(F)(F)F	inactive	inactive	inactive	inactive	inactive	inactive	inactive	inactive	inactive	inactive	inactive	inactive	inactive	inactive	inactive	inactive	inactive	inactive	inactive	inactive
CO[Si](CCCCl)(OC)OC	inactive	inactive	inactive	inactive	inactive	inactive	inactive	inactive	inactive	inactive	inactive	inactive	inactive	inactive	inactive	inactive	inactive	inactive	inactive	inactive
CCCc1ccccc1	inactive	inactive	inactive	inactive	inactive	inactive	inactive	inactive	inactive	inactive	inactive	inactive	inactive	inactive	inactive	inactive	inactive	inactive	inactive	inactive
CCOC(=O)c1ccccc1C	inactive	inactive	inactive	inactive	inactive	inactive	inactive	inactive	inactive	inactive	inactive	inactive	inactive	inactive	inactive	inactive	inactive	inactive	inactive	inactive
FC(F)(F)C(F)(F)C(F)(F)C(F)(F)C(F)(F)C(F)(F)CCI	inactive	inactive	inactive	inactive	inactive	inactive	inactive	inactive	inactive	inactive	inactive	inactive	inactive	inactive	inactive	inactive	inactive	inactive	inactive	inactive
C=C(C)[C@@H]1CCC2=CCC[C@@H](C)[C@]2(C)C1	inactive	inactive	inactive	inactive	inactive	inactive	inactive	inactive	inactive	inactive	inactive	inactive	inactive	inactive	inactive	inactive	inactive	inactive	inactive	inactive
O=C[C@H](O)[C@H](O)[C@H](O)CO	inactive	inactive	inactive	inactive	inactive	inactive	inactive	inactive	inactive	inactive	inactive	inactive	inactive	inactive	inactive	inactive	inactive	inactive	inactive	inactive
CCC(C)(C)C1CCC(OC)CC1 (stereo not given)	inactive	inactive	inactive	inactive	inactive	inactive	inactive	inactive	inactive	inactive	inactive	inactive	inactive	inactive	inactive	inactive	inactive	inactive	inactive	inactive
CC(C)CCCO	inactive	inactive	inactive	inactive	inactive	inactive	inactive	inactive	inactive	inactive	inactive	inactive	inactive	inactive	inactive	inactive	inactive	inactive	inactive	inactive
COc1cc(CCC(C)=O)ccc1O	inactive	inactive	inactive	inactive	inactive	inactive	inactive	inactive	inactive	inactive	inactive	3.75 µM (active)	inactive	inactive	inactive	inactive	inactive	inactive	inactive	inactive

Reference: PubChem BioAssay (Tox21)
